# RXFP1 antagonist – qHTS Assay for Antagonists of the Relaxin Receptor RXFP1; AID 1259400, 2018; HEK293-RXFP1, relaxin-stimulated cAMP HTRF, 30 min; active compounds read low; hit rate 0.59% among 350,000; activity change, negative = inhibition, % at 57.5 µM; Relaxin receptor 1 (Homo sapiens), Q9HBX9;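 active = activity change of -60% or lower, but not beyond a set lower limit; inconclusive = change between -60% and -40%, or beyond the set limit; inactive = change above -40%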; note: % is set by controls: 0 for no effect and ±100 for the full control effect
# Target sequence (Q9HBX9 whole entry, looked up): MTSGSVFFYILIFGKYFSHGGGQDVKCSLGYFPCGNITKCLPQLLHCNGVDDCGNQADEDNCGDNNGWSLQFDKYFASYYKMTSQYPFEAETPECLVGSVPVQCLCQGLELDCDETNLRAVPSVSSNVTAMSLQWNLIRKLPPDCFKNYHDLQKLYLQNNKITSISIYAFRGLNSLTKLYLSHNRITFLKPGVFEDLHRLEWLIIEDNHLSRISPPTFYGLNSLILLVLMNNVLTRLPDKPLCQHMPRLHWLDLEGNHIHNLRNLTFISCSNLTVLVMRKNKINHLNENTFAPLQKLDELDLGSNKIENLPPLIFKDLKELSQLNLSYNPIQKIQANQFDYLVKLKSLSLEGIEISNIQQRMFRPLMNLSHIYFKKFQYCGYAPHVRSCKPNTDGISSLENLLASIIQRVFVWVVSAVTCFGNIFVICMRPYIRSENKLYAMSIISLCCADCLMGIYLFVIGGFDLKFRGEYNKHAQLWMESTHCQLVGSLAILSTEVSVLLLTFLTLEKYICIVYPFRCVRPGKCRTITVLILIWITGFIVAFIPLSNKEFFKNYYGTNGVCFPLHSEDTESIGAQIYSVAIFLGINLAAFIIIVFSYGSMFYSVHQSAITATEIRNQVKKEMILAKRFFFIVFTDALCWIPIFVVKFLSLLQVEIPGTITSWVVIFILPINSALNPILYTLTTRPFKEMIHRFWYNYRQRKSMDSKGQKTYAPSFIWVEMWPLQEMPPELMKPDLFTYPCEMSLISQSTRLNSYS
# TSHR antagonist – Antagonists of the Thyroid Stimulating Hormone Receptor: HTS campaign | AID 504810, 2011 | hit rate 0.2% among 330,000 | Thyrotropin receptor (Homo sapiens), P16473 | TSHR-expressing cells, TSH-stimulated cAMP HTRF, 2 h; active compounds read low | activity change, negative = inhibition, % at 11.5 µM;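 active = activity change below a set negative limit, meaning inhibition stronger than a set level, cut at about -70% in these data; inconclusive = activity change between two set negative limits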; note: % is set by controls: 0 for no effect and ±100 for the full control effect
#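 Competitive HTRF cAMP read-out (cryptate anti-cAMP antibody, cAMP-d2; 30 min, room temperature) in freshly harvested TSHR cells. Compounds added before TSH at EC80 (4nM final), followed by 2 hours' incubation at 37 deg C.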
# RXFP1 ag – qHTS Assay for Agonists of the Relaxin Receptor RXFP1; HEK293T-RXFP1 cAMP TR-FRET, 30 min; response scale: percent of porcine relaxin response, buffer zero; Relaxin receptor 1 (Homo sapiens), Q9HBX9; hit rate 0.3% among 370,000; Potency, µM (highest dose often 57.5 µM), without a hit: top-dose activation, actives largely listed as activators; AID 2676, 2010; active = well fitted activation curve with a large enough effect; inconclusive = small, poorly fitted or top-dose-only effect; note: potency is the fitted concentration of half-maximal effect; % is set by controls: 0 for no effect and ±100 for the full control effect; nearly all actives have a fitted effect of over 60% in size
#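 cAMP rise read by TR-FRET after 30 min, 37C compound exposure (up to 58 uM) in RXFP1-transfected HEK293 cells with Ro 20174 present. EC50 from Hill-equation fits, with 29 nM porcine relaxin as 100% and buffer as basal.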
# gsp antagonist – qHTS for Antagonists of gsp, the Etiologic Mutation Responsible for Fibrous Dysplasia/McCune-Albright Syndrome: qHTS | gsp-mutant cells, cAMP HTRF, 30 min | Potency, µM (doses to about 76.9 µM), inactives show at the top dose activity change, negative = inhibition, usual class: inhibitors | hit rate 0.4% among 340,000 | AID 624288, 2012; calls by dose curve; cell line not stated here;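 note: intracellular cAMP measured with PDE inhibitor Ro 20-1724 present during compound exposure; potency is the fitted concentration of half-maximal effect; % is set by controls: 0 for no effect and ±100 for the full control effect; nearly all actives have a fitted effect of over 65% in size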
#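 HTRF cAMP measurement after 30 min RT detection following 30 min, 37C compound treatment alongside […] (added as 300 uM solution) in G418-selected cells seeded at 2000/well and grown 16–24 h.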
# gsp agonist – qHTS for Agonist of gsp, the Etiologic Mutation Responsible for Fibrous Dysplasia/McCune-Albright Syndrome: qHTS | Potency, µM (doses to about 76.9 µM), for the others: at the highest dose activation (cAMP increase), most hits filed as activators | hit rate 0.13% among 340,000 | gsp mutant cells, cAMP HTRF, 30 min; active = well fitted activation curve with a large enough effect; inconclusive = small, poorly fitted or top-dose-only effect, or another doubt; inactive = no such curve, though single readings can be large or run the other way; cell line not stated here;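 note: phosphodiesterase inhibitor Ro 20-1724 added with compounds to block cAMP breakdown; potency is the fitted concentration of half-maximal effect; nearly all actives have a fitted effect of over 60% in size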
#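 Cells in DMEM/10% FBS with G418 were pretreated with compounds in DMSO plus […] (300 uM stock) for 30 min at 37C. cAMP was measured by HTRF (cAMP-d2 plus anti-cAMP antibody-K) after 30 min at room temperature.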
# * marks the source's active call; other numbers are inactive results; ? = inconclusive; / = no result given; [ ] = dose if it differs, or a comment. Sampled rows, rich in hits. Any-hit rate of the full collection: about 1%.
SMILES,RXFP1 antagonist,TSHR antagonist,RXFP1 ag,gsp antagonist,gsp agonist
Cc1ccc(NC(=O)CSc2ccccc2NC(=O)c2ccccc2)cc1Cl,0.6,0.8,0.9%,-7.9%,12.4%
NC[C@H]1O[C@H](O[C@H]2[C@H](O[C@@H]3O[C@H](CO)[C@@H](O)[C@H]3O)C(O)[C@H](N)C[C@@H]2N)[C@H](N)[C@@H](O)[C@@H]1O (stereo partly drawn),0.0,/,/,/,/
Cc1cccc(N2C(=O)CCSC23C(=O)N(Cc2ccc(F)cc2)c2ccccc23)c1 (stereo not drawn),-63.1*,/,-2.0%,/,/
CC(C)(C)OC(=O)NCCCCCc1cn([C@@H](CO)C(=O)NCCCCCCCCCCC(=O)N2CCN(C(=O)OC(C)(C)C)CC2)nn1,/,-95.3*,-0.4%,?,/
CCCC(=O)Nc1nc(C)c(C(C)=O)s1,9.1,48.1,17.8µM*,13.1%,?
CCOC(=O)c1ccc(Nc2nc3ccccc3n3c(C)nnc23)cc1,4.9,/,1.3%,/,/
CCN(CC)C(=O)CSc1ncnc2sc(-c3ccccc3)cc12,-28.9,-26.1,2.6%,39.8µM*,6.1%
O=C1CCSC2(C(=O)N(Cc3ccc(F)cc3)c3ccccc32)N1c1cccc(F)c1 (stereo not drawn),?,/,-1.1%,/,/
Cc1ccc(N2CCN(C(=O)c3cnc(N4CCCCC4)c4ccccc34)CC2)c(C)c1,-69.9*,/,2.4%,/,/
Cc1ccc2c(c1)c(=O)c(C(=O)c1ccc3c(c1)OCO3)cn2Cc1ccc(Cl)cc1,-25.3,/,0.2%,/,/
Cc1ccc2nc(N/C(=N/S(=O)(=O)c3ccc(F)cc3)c3ccccc3)sc2c1,9.2,-8.2,-1.0%,25.1µM*,2.8%
COc1ccc2cc(C#N)c(N3CCN(C(=O)c4ccccc4C)CC3)nc2c1,10.0,9.0,-1.9%,39.8µM*,-22.3%
CC(=O)c1cccc(NC(=O)CCc2nnc3ccc(NCc4ccco4)nn23)c1,-8.4,6.7,13.5%,7.2%,?
CC1C(=O)N(Cc2ccccc2F)c2ccccc2N1C(=O)c1c(F)cccc1F (stereo not drawn),-10.5,-37.6,-1.0%,?,-19.3%
O=C(c1cccs1)N1N=C(c2ccccc2)CC1c1ccc(O)cc1 (stereo not drawn),?,33.1,-1.3%,28.2µM*,22.5%
O=C1CSc2ccc(C(=O)Nc3cccc(S(=O)(=O)Nc4ccc(Br)cc4)c3)cc2N1,-13.2,?,1.8%,39.8µM*,-14.8%
CC1=C(C(=O)O)N2C(=O)[C@@H](NC(=O)[C@H](N)C3=CCC=CC3)[C@H]2SC1,11.9,/,/,/,/
Cc1ccc(Cl)cc1N1CCN(C(=O)c2cnc(N3CCOCC3)c3ccccc23)CC1,-81.9*,/,-1.0%,/,/
C[C@@H](O)[C@H]1C(=O)N2C(C(=O)O)=C([C@H]3CCCO3)S[C@H]12,-3.6,/,/,/,/
CCOCCc1nn2c(=O)cc(COC(=O)CNC(=O)c3cccc(C)c3)nc2s1,/,/,2.0%,/,/
O=C(NCCc1ccc(Cl)cc1)c1cccn1-c1nnc(N2CCCC2)s1,-15.1,/,-1.1%,/,/
Cc1ccc(C(=O)c2coc3cc([N+](=O)[O-])c(O)c([N+](=O)[O-])c23)cc1,-6.0,-13.2,-2.0%,35.5µM*,-68.0%
Cc1onc(-c2ccccc2Cl)c1C(=O)Oc1cc(F)cc(F)c1,-15.5,/,-0.2%,/,/
Cc1oc2cc(Br)c(O)c(Br)c2c1-c1ccccc1,-100.6*,-9.6,0.0%,-12.6%,8.7%[15.4 µM]
Cc1nc2sc3c(=O)[nH]nnc3c2c(C)c1Br,-9.7,-1.8,-0.7%,50.1µM*,?
SMILES,RXFP1 antagonist,TSHR antagonist,RXFP1 ag,gsp antagonist,gsp agonist
Cc1sc2ncn(CC(=O)Nc3ccc(C(C)C)cc3)c(=O)c2c1S(=O)(=O)N1CCN(c2ncccn2)CC1,/,/,25.1µM*,/,/
CC(C)OCCCNC(=O)c1c2c(nc3ccccc13)C(=O)N(C1CCCCC1)C2,-11.6,/,-0.4%,/,/
O=C(COc1ccc2ccccc2c1)NNC(=O)Cc1ccccc1,-120.0*,1.2,12.7%,-23.7%,-4.9%
Cc1ccc(Cl)cc1N1CCN(C(=O)C2CCN(S(C)(=O)=O)CC2)CC1,-5.3,-3.0,-2.6%,-13.7%,-1.3%
CC(=O)NNC(=O)CC(=O)Nc1nc(C23CC4CC(CC(C4)C2)C3)cs1,-30.3,-3.5,1.4%,-7.3%,-10.4%
CC1=C(C(=O)Nc2cccc(C(=O)N3CCN(c4cccc(C(F)(F)F)c4)CC3)c2)SCCO1,-28.2,-13.8,2.8%,50.1µM*,0.6%
CN(C)Cc1c(C(=O)N/N=C/c2cccc(OCc3ccccc3)c2)nnn1-c1nonc1N,-14.6,?,1.5%,50.1µM*,-43.1%
Cc1nc(C)c(CC(=O)N2CCc3c([nH]c4ccccc34)C2c2ccccn2)s1 (stereo not drawn),-75.4*,9.4,1.1%,-3.8%,20.7%[15.4 µM]
Cc1cc(C)cc(N2C(=O)CCSC23C(=O)N(Cc2ccccc2)c2ccccc23)c1 (stereo not drawn),-10.0,/,-3.6%,/,/
CCOC(=O)c1cccc(NC(=O)c2cc3sccc3n2Cc2ccc(Cl)cc2)c1,/,/,17.2%,/,/
Cc1cc(C)cc(NC(=O)C(=O)NCC(c2cccnc2)N2CCc3ccccc32)c1 (stereo not drawn),?,/,2.6%,/,/
COc1ccc(N2CCN(C(=O)CCCCCn3c(=S)[nH]c4ccc(N5CCOCC5)cc4c3=O)CC2)cc1,-98.4*,/,/,/,-19.6%
Nc1ncnc2c1ncn2C1OC(CO)C(O)C1O (stereo not drawn),1.2,5.0,14.1µM*,10.3%,2.3%
O=C1C=CC(=O)N1c1ccc2c(c1)C(NC(=O)C(F)(F)F)c1ccccc1-2 (stereo not drawn),-96.9*,/,/,6.7%,-0.3%
N#Cc1ccc(NC(=O)C2Cc3ccccc3CN2S(=O)(=O)c2ccc(F)cc2)cc1 (stereo not drawn),-4.9,/,0.3%,/,/
CCc1c(O)cc2n(c1=O)-c1ccc(Cl)cc1C2(C)C,1.0,-25.1,-0.2%,44.7µM*,?
CCCCC(=O)O[C@]1(C(=O)CO)[C@@H](C)C[C@H]2[C@@H]3CCC4=CC(=O)C=C[C@]4(C)[C@@]3(F)[C@@H](O)C[C@@]21C,-9.1,/,/,/,/
CCOc1ccc(/C(O)=C2/C(=O)C(=O)N(c3ccccn3)C2c2ccc(F)cc2)c(C)c1 (stereo not drawn),12.2,-9.6,0.0%,11.0%,15.8µM*
CCc1cccc(NC(=O)COc2cc(=O)n(CC)c3ccccc23)c1,-9.3,/,21.1%,/,/
Cc1ccc(C(OCC(O)CNC(C)c2ccccc2)c2ccccc2)cc1 (stereo not drawn),-70.2*,-1.4,2.1%,1.1%,9.4%[15.4 µM]
COc1ccc(OCC(=O)N2CCN(c3cccc(Cl)c3)CC2)cc1,7.4,-2.3,2.2%,-14.9%,11.5%[15.4 µM]
Cc1ccc(S(=O)(=O)N2CCC(c3nnc(-c4cccc(C)c4)o3)CC2)cc1,-1.4,/,0.4%,/,/

# Screening data: PubChem, National Center for Advancing Translational Sciences (NCATS)
